Data: PubChem BioAssay (NCATS)
Records with an inconclusive call do not appear. Activity calls are given as the source filed them. The call rests on the fitted dose curve; in most records, active means well fitted curve in the direction sought with a large enough effect; inconclusive means small, poorly fitted or top-dose-only effect, or another doubt; inactive means no such curve, though single readings can be large; an effect the other way counts as inactive or inconclusive.

Assays:
[1] = Cellular Toxicity (caspase-3) Mesangial (AID 660); settings: mesangial cells, normalized: DMSO 0%, 100 µM tamoxifen 100%; at 91.7 µM (top of the series);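 further: combined caspase 3 and 7 activity read by Caspase-Glo luminescence; cells exposed to compound for 16 h before the caspase read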
How it was run: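 Caspase 3/7 activation measured by Caspase-Glo 3/7 luminescence (20 min, room temperature) following 16 h exposure of mesangial cells (1000/well); AC50 from Hill-equation fit, normalized to DMSO and 100 uM tamoxifen.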

[2] = Cellular Toxicity (caspase-3) SK-N-SH (AID 661);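 further: 0% = DMSO basal and 100% = 10 µM staurosporine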
How it was run: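 Caspase 3/7 activation was read by luminogenic substrate cleavage after 16 hour treatment of SK-N-SH cells. Signal was scaled between DMSO and 10 uM staurosporine, and concentration-response data were fitted with the Hill equation for AC50.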

[3] = Cellular Toxicity (caspase-3) H-4-II-E (AID 663); settings: H-4-II-E rat hepatoma, scaled: DMSO 0%, 100 µM tamoxifen 100%; at 92.2 µM (top of the series);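 further: cells exposed to compound for 16 hr before readout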
How it was run: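 Caspase 3/7 activation measured in H-4-II-E cells in complete culture medium after 16 hr treatment at 37 °C, using luciferase-coupled substrate readout; AC50 values come from Hill-equation fits of normalized concentration-response data.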

[4] = Cellular Toxicity (caspase-3) Hek293 (AID 664); settings: HEK293 caspase-3 activation, DMSO = 0%, 100 µM tamoxifen = 100%; at 92.2 µM (top of the series);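 further: cells exposed to compound for 16 h at 37 °C before readout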
How it was run: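 Concentration-response qHTS: caspase 3/7 activation measured by luminescent aminoluciferin substrate cleavage after 16 h compound exposure of Hek 293 cells. AC50 from Hill equation, with DMSO as basal and 100 uM tamoxifen as 100%.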

[5] = Cellular Toxicity (caspase-3) N2a (AID 665);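 further: compound exposure lasted 16 h at 37 °C before readout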
How it was run: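 Caspase-3/7 activation measured as luminescence from Caspase-Glo reagent (1 h, room temperature) after 16 h compound exposure of mouse N2a cells. AC50 values from Hill-equation concentration-response, scaled between DMSO and 10 uM staurosporine.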

[6] = Cellular Toxicity (caspase-3) NIH 3T3 (AID 666);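 further: caspase signal read after 16 h compound exposure; 0% = DMSO basal and 100% = 100 µM tamoxifen stimulation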
How it was run: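 Caspase-Glo 3/7 luminescence reported caspase activation in 1000 NIH 3T3 cells/well after 16 h compound exposure at 37 C. DMSO set basal and 100 uM tamoxifen set 100% stimulation; concentration-response modeled with the Hill equation for AC50.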

[7] = Cellular Toxicity (caspase-3) Renal Proximal Tubule (AID 667); settings: Potency: caspase-3 activation;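 further: cells exposed to compound for 16 hours at 37 °C before detection; 0% = DMSO basal and 100% = 10 µM staurosporine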
How it was run: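 Caspase 3/7 activation measured by luminescent aminoluciferin release in primary rat proximal tubule cells after 16 hr compound exposure at 37 °C. AC50 from Hill-fitted concentration-response, scaled between DMSO and 10 uM staurosporine.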

[8] = biological target: Cytochrome P450 3A4 (Homo sapiens) (UniProt P08684); experiment: qHTS Assay for Activators of Cytochrome P450 3A4 (AID 885); further: nearly all actives have a fitted effect of over 65% in size
Chain of Cytochrome P450 3A4 (Homo sapiens) (P08684 whole entry, looked up): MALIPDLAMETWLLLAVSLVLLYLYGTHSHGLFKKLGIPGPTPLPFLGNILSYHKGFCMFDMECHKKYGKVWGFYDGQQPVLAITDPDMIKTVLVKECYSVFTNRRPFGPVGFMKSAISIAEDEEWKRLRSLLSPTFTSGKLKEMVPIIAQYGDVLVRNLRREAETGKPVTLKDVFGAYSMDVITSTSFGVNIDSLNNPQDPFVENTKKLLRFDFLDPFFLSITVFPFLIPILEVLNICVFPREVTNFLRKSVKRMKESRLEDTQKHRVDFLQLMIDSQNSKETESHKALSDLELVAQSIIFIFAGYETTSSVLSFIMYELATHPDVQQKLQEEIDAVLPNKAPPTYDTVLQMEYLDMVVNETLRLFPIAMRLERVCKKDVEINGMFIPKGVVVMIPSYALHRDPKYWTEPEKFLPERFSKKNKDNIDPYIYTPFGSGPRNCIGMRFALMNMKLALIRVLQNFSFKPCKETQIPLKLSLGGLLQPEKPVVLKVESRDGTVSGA
How it was run: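 Human CYP3A4 dealkylates Luciferin-PPXE to luciferin, which luciferase detection converts to light. Substrate was at its KM (25uM), buffer 200mM KPO4, reaction 60 min at RT.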

[9] = Cell Viability - LYMP2-001 (AID 921);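 further: 0% = DMSO only and full inhibition = tetraoctylammonium bromide control wells; nearly all actives have a fitted effect of over 70% in size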
How it was run: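 Cellular ATP loss read by luciferase luminescence after 24 h compound exposure at 37 C in complete medium. LYMP2-001 lymphoblastoid cells, 2500/well; qHTS concentration-response data fitted with Hill equation for AC50.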

[10] = MultiTox-Fluor Cytotoxicity Assay - LYMP1-001 - Dead Cells (AID 946);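 further: 0% = DMSO and 100% = tetraoctylammonium bromide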
How it was run: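 LYMP1-001 lymphoblastoid cells (2500/well) treated 16 h at 37 C. Dead-cell protease cleavage of bis-AAF-R110 read at Ex/Em 485/520. Normalized to DMSO and 15 uM tetraoctylammonium bromide; AC50 from Hill fits.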

[11] = MultiTox-Fluor Cytotoxicity Assay - LYMP1-001 - Live Cells (AID 947);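 further: 0% = DMSO only and full inhibition = tetraoctylammonium bromide control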
[12] = Cell Viability - LYMP1-002 - Assay at 16 hr (AID 948);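 further: 0% = DMSO alone and full effect = 92 µM tetraoctylammonium bromide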
How it was run: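 ATP luminescence (CellTiter-Glo) was measured after 16 hr compound exposure at 37 C of 2500 lymphoblastoid LYMP1-002 cells per well. Concentration-response curves were fitted with the Hill equation to give AC50.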

[13] = MultiTox-Fluor Cytotoxicity Assay - LYMP1-002 - Live Cells (AID 955); further: on the % scale 0 is the no-effect control and ±100 the full control effect
How it was run: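 After 16 h compound exposure at 37 C, live LYMP1-002 lymphoblastoid cells (2500/well) were quantified by cleavage of cell-permeant GF-AFC substrate, read at 405/510 nm after 60 min. Concentration-response fitted with Hill equation for AC50.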

[14] = MultiTox-Fluor Cytotoxicity Assay - LYMP1-002 - Dead Cells (AID 960);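 further: 0% = DMSO and 100% = tetraoctylammonium bromide; nearly all actives have a fitted effect of over 60% in size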
How it was run: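 Dead-cell fluorescence (Ex/Em 485/520) after 16 h compound exposure at 37 C of LYMP1-002 lymphoblastoid cells in complete medium; AC50 by Hill equation, with data scaled between DMSO and 15 uM tetraoctylammonium bromide.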

[15] = MultiTox-Fluor Cytotoxicity Assay - LYMP1-003 - Dead Cells (AID 961);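 further: 0% = DMSO and 100% = tetraoctylammonium bromide; nearly all actives have a fitted effect of over 70% in size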
How it was run: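 LYMP1-003 human lymphoblastoid cells (2500/well) exposed to compound 16 h at 37 C in complete medium; dead-cell protease read with bis-AAF-R110 fluorescence (Ex/Em 485/520) after 60 min at room temperature. Normalized to DMSO and 15 uM tetraoctylammonium bromide; AC50 from Hill fit.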

[16] = MultiTox-Fluor Cytotoxicity Assay - LYMP1-003 - Live Cells (AID 962);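 further: 0% = DMSO only and full loss = 92 µM tetraoctylammonium bromide; cytotoxic hits lower the live-cell protease signal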
How it was run: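 Live-cell protease activity (GF-AFC substrate, 405/510 nm, 60 min at room temperature) after 16 h, 37 C compound exposure of human lymphoblastoid LYMP1-003 cells; concentration-response fitted to the Hill equation for AC50.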

[17] = Cell Viability - LYMP1-003 - Assay at 24 hr (AID 963);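 further: plate controls were DMSO only for no effect and tetraoctylammonium bromide positive control for full effect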
How it was run: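 Concentration-response qHTS: ATP loss measured by CellTiter-Glo luminescence after 24 h compound exposure at 37 C. Cells were LYMP1-003 human lymphoblastoid, 2500 per well. AC50 derived via standard Hill equation modeling.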

[18] = Cell Viability - LYMP1-003 - Assay at 40 hr (AID 964); further: on the % scale 0 is the no-effect control and ±100 the full control effect; nearly all actives have a fitted effect of over 60% in size
How it was run: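 Viability is taken as cellular ATP, read by CellTiter-Glo luminescence after 40 h of compound exposure at 37 C. Cells: human lymphoblastoid line LYMP1-003 at 2500/well; AC50 values derived by Hill-equation fitting of concentration-response data.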

[19] = biological target: Cytochrome P450 3A4 (Homo sapiens) (UniProt P08684); experiment: qHTS Assay for Inhibitors and Substrates of Cytochrome P450 3A4 (AID 884); further: on the % scale 0 is the no-effect control and ±100 the full control effect; nearly all actives have a fitted effect of over 50% in size
How it was run: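 Luminescent readout of luciferin produced by CYP3A4 (20 nM) dealkylation of Luciferin-PPXE, 25 uM (its KM). NADPH-driven reaction ran 60 min at RT after 10 min compound preincubation; data scaled to 57 uM ketoconazole as 100% inhibition.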

[20] = Cell Viability - LYMP2-003 (AID 965);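 further: cells exposed to compounds for 24 h before reading; 0% = DMSO only and full effect = 92 µM tetraoctylammonium bromide; nearly all actives have a fitted effect of over 50% in size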
How it was run: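 CellTiter-Glo luminescence quantified ATP loss after 24 h compound treatment of LYMP2-003 lymphoblastoid cells at 37 C. Titration series were fitted with the standard Hill equation to give AC50.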

CCNc1cc(O)ccc1C
inactive: caspase-3 activation [1] 0.47% | outcome [2] | caspase-3 activation [3] 1.36% | caspase-3 activation [4] 0.389% | outcome [5] | outcome [6] | Potency [7] | outcome [8] | Potency [9] | outcome [10] | outcome [11] | outcome [12] | outcome [13] | outcome [14] | Potency [15] | Potency [16] | Potency [17] | Potency [18]

CCOCCO
inactive: caspase-3 activation [1] -0.559% | outcome [2] | caspase-3 activation [3] -0.494% | caspase-3 activation [4] -0.913% | outcome [5] | outcome [6] | Potency [7] | Potency [19] | outcome [10] | outcome [11] | outcome [12] | outcome [13] | Potency [15] | Potency [16] | Potency [18] | Potency [20]

Cc1ccccc1C=O
inactive: caspase-3 activation [1] -0.421% | outcome [2] | caspase-3 activation [3] 0.931% | caspase-3 activation [4] 1.08% | outcome [5] | outcome [6] | Potency [7] | Potency [9] | outcome [10] | outcome [11] | outcome [12] | outcome [13] | outcome [14] | Potency [15] | Potency [16] | Potency [17] | Potency [18]

CC(O)COC(C)(C)C (stereo not given)
inactive: caspase-3 activation [1] -1.28% | outcome [2] | caspase-3 activation [3] -0.238% | caspase-3 activation [4] 2.41% | outcome [5] | outcome [6] | Potency [7] | Potency [9] | outcome [10] | outcome [11] | outcome [12] | outcome [13] | outcome [14] | Potency [15] | Potency [16] | Potency [17] | Potency [18] | Potency [20]

Cc1cccc2cccnc12
inactive: caspase-3 activation [1] -0.268% | outcome [2] | caspase-3 activation [3] 0.865% | caspase-3 activation [4] -1.22% | outcome [5] | outcome [6] | Potency [7] | Potency [9] | outcome [10] | outcome [11] | outcome [12] | outcome [13] | outcome [14] | Potency [15] | Potency [16] | Potency [17] | Potency [18] | Potency [20]

C/C(C=O)=C/c1ccccc1
inactive: caspase-3 activation [1] -0.174% | outcome [2] | caspase-3 activation [3] -1.36% | caspase-3 activation [4] 0.188% | outcome [5] | outcome [6] | Potency [7] | Potency [19] | outcome [10] | outcome [11] | outcome [12] | outcome [13] | outcome [14] | Potency [16] | Potency [17] | Potency [18] | Potency [20]

CCCCC=O
inactive: caspase-3 activation [1] -1.05% | outcome [2] | caspase-3 activation [3] -0.686% | caspase-3 activation [4] -0.315% | outcome [5] | outcome [6] | Potency [7] | Potency [9] | outcome [10] | outcome [11] | outcome [12] | outcome [13] | outcome [14] | Potency [15] | Potency [16] | Potency [17] | Potency [18] | Potency [20]

Cc1ccccc1C(N)=O
inactive: caspase-3 activation [1] 2.19% | outcome [2] | caspase-3 activation [3] 1.38% | caspase-3 activation [4] 3.64% | outcome [5] | outcome [6] | Potency [7] | Potency [9] | outcome [10] | outcome [12] | outcome [13] | outcome [14] | Potency [15] | Potency [16] | Potency [17] | Potency [18] | Potency [20]

[O-]/[N+](=N\O)c1ccccc1
inactive: caspase-3 activation [1] -1.07% | outcome [2] | caspase-3 activation [3] -1.1% | caspase-3 activation [4] 2.95% | outcome [5] | outcome [6] | Potency [7] | Potency [9] | outcome [10] | outcome [12] | outcome [13] | outcome [14] | Potency [15] | Potency [16] | Potency [18] | Potency [20]

OC/C(Br)=C(\Br)CO
inactive: caspase-3 activation [1] 0.44% | outcome [2] | caspase-3 activation [3] -0.67% | caspase-3 activation [4] 0.816% | outcome [5] | outcome [6] | Potency [7] | Potency [9] | outcome [10] | outcome [11] | outcome [12] | outcome [13] | Potency [15] | Potency [16] | Potency [17] | Potency [18] | Potency [20]

C=CCn1c(=O)n(CC=C)c(=O)n(CC=C)c1=O
inactive: caspase-3 activation [1] -1.07% | outcome [2] | caspase-3 activation [3] 0.22% | caspase-3 activation [4] -1.6% | outcome [5] | outcome [6] | Potency [7] | Potency [9] | outcome [10] | outcome [11] | outcome [12] | outcome [13] | outcome [14] | Potency [15] | Potency [16] | Potency [17] | Potency [18] | Potency [20]

O=[N+]([O-])c1ccc2nc[nH]c2c1
inactive: caspase-3 activation [1] 0.38% | outcome [2] | caspase-3 activation [3] 2.59% | caspase-3 activation [4] 0.287% | outcome [5] | outcome [6] | Potency [7] | outcome [8] | Potency [9] | outcome [10] | outcome [11] | outcome [12] | outcome [13] | outcome [14] | Potency [16] | Potency [17] | Potency [18] | Potency [20]

O=C(Cl)c1ccccc1[N+](=O)[O-]
inactive: caspase-3 activation [1] -1.02% | outcome [2] | caspase-3 activation [3] 1.33% | caspase-3 activation [4] 1.55% | outcome [5] | outcome [6] | Potency [7] | Potency [9] | outcome [10] | outcome [11] | outcome [12] | outcome [13] | Potency [15] | Potency [16] | Potency [17] | Potency [18] | Potency [20]

CC(C)CO
inactive: caspase-3 activation [1] 0.186% | outcome [2] | caspase-3 activation [3] -0.412% | caspase-3 activation [4] -2.74% | outcome [5] | outcome [6] | Potency [7] | Potency [9] | outcome [10] | outcome [11] | outcome [12] | outcome [13] | outcome [14] | Potency [15] | Potency [16] | Potency [18] | Potency [20]

C=CC(=O)NC(C)C
inactive: caspase-3 activation [1] 1.12% | outcome [2] | caspase-3 activation [3] 0.575% | caspase-3 activation [4] 2.01% | outcome [5] | outcome [6] | Potency [7] | Potency [9] | outcome [10] | outcome [11] | outcome [12] | outcome [13] | outcome [14] | Potency [15] | Potency [16] | Potency [17] | Potency [18] | Potency [20]
